Assay outcomes (PubChem BioAssay)
Compounds with a hit are over-represented: about 2% of the library has one in this group of screens.
NALP1 inh: inhibitors of NALP1 inflammasome in yeast; S. cerevisiae NALP1/ASC/caspase-1 growth, X-gal OD620, 72 h; inhibition, % at 10 µM; 280,000 compounds, 0.61% hits; AID 2071; in the data active means inhibition mostly above about 24%, no sharp cut-off; inactive means mostly below about 32%
APOBEC3G inh: APOBEC3G (human) deaminase inhibition; 330,000 compounds, 0.28% hits; inhibition, % at 20 µM; recombinant A3G, ssDNA deamination FAM/TAMRA fluorescence;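 active means inhibition of at least 40% at 20 µM, with no more than 30% in the related APOBEC3A deaminase screen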;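 further: plate controls were DMSO wells with A3G for no effect and wells lacking A3G enzyme for full effect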
sPLA2-III inh: Inhibits HGIII-sPLA2 liposome hydrolysis, primary screen | Q9NZ20 | QFRET BODIPY PC-A2 liposome hydrolysis, fluorescence | inhibition, % at 12.2 µM | 370,000 compounds, 0.56% hits | AID 743126;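 active means inhibition above mean plus 3 SD of compounds lying within the high and low control bounds, cut at about 19% in these data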;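 further: 0% = median of test compound wells and 100% = no enzyme DMSO wells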
Target sequence (Q9NZ20 whole entry, looked up): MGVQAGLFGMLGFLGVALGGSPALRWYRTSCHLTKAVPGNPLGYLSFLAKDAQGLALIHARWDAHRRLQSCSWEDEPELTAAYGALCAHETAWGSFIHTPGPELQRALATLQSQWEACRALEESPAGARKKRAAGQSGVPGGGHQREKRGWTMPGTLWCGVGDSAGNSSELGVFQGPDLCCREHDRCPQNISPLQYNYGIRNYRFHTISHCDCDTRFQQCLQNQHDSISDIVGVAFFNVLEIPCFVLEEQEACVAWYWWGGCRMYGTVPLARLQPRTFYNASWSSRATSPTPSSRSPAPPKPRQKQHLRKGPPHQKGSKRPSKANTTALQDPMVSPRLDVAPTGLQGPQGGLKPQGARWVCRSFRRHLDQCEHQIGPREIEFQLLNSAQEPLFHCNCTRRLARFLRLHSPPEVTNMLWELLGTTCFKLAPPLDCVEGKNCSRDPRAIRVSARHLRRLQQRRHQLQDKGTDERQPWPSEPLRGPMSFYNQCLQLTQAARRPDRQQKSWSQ
APOBEC3A inh: blocks human APOBEC3A ssDNA deamination; recombinant A3A, FAM/TAMRA ssDNA deamination fluorescence; inhibition, % at 20 µM; 330,000 compounds, 0.41% hits;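 active means at least 40% inhibition at 20 µM here, with at most 30% in a related deaminase screen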;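 further: plate controls were A3A with DMSO for no effect and wells lacking A3A enzyme for full effect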
Fh CTSL1 inh: blocks F. hepatica cathepsin L1 in PFM18AAP counter-screen. 300,000 compounds, 0.49% hits. recombinant F. hepatica cathepsin L1, Z-Leu-Arg-MCA fluorescence. inhibition, % at 5.96 µM;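 active means inhibition above the mean of all tested compounds plus 3 SD, set per screening campaign, cut at about 17% in these data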;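 further: 0% = plate median of test compound wells and 100% = 1 µM Z-Phe-Ala-diazomethylketone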
hGIII sPLA2 conf: human GIII-sPLA2 inhibition, confirmation | 2,000 compounds, 34% hits | recombinant hGIII-sPLA2, BODIPY PC-A2 QFRET fluorescence | shares compounds with sPLA2-III inh | inhibition, % at 12.2 µM;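 active means mean inhibition across triplicates above the hit cutoff set in the earlier primary screen, cut at about 19% in these data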;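 further: 0% = enzyme with DMSO and 100% = DMSO wells lacking enzyme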
535nm interf: counter-screen for HGIII-sPLA2 inhibitors: 535nm fluorescence interference; shares compounds with sPLA2-III inh; BODIPY FL product fluorescence interference, QFRET; inhibition, % at 12.2 µM; 2,000 compounds, 8.5% hits;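 active means average inhibition above the solvent-only control mean plus 3 SD, cut at about 6% in these data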;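 further: 0% = DMSO with substrate plus product and 100% = DMSO with substrate alone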
535nm interf DR: interferes with 535nm fluorescence in dose response counter-screen; BODIPY FL product fluorescence interference, cell-free; 240 tested, under 10 active; shares compounds with sPLA2-III inh; IC50, µM;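 active means IC50 at or below 10 µM; inactive means IC50 above 10 µM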
Active calls of the source: *; ! = not active in a repeat.

What do the screens show for `CSCC[C@H](NC(=O)OC(C)(C)C)c1nnc(SCC(N)=O)o1`?
NALP1 inh: -8; APOBEC3G inh: -7; sPLA2-III inh: 3; APOBEC3A inh: -4; Fh CTSL1 inh: 6

What do the screens show for `O=C1CC(c2ccc3c(c2)OCO3)N=C2N(Cc3ccc4c(c3)OCO4)C/C(=C/c3ccccc3)N12` (centres undefined)?
sPLA2-III inh: -11

How did Cc1c(Cl)c(C(=O)NNC(=S)Nc2ccc(F)cc2)nn1C do in these assays?
NALP1 inh: 4; APOBEC3G inh: -2; sPLA2-III inh: 34*; APOBEC3A inh: 0; Fh CTSL1 inh: 0; hGIII sPLA2 conf: 41*; 535nm interf: 5; 535nm interf DR: >122

How did CC(C)CN(C(=O)COC(=O)CCc1nc2ccccc2s1)c1c(N)n(Cc2ccccc2)c(=O)[nH]c1=O do in these assays?
APOBEC3G inh: -3; sPLA2-III inh: 19*; APOBEC3A inh: 1; Fh CTSL1 inh: -30; hGIII sPLA2 conf: 9; 535nm interf: -9

What do the screens show for `O=C(NN1CCOCC1)c1cccc(Br)c1`?
APOBEC3G inh: -3; sPLA2-III inh: 0; APOBEC3A inh: -4; Fh CTSL1 inh: 3

Results for Cc1cccc(NC(=S)NC2CC3CCC(C2)N3Cc2ccco2)c1C (centres undefined) ?
NALP1 inh: -7; APOBEC3G inh: -5; sPLA2-III inh: 11; APOBEC3A inh: -4; Fh CTSL1 inh: 7

What do the screens show for `Cc1c[nH]c2cccc(-c3cccc4ccccc34)c12`?
sPLA2-III inh: -17

Results for O=[N+]([O-])c1ccc(O)c(/C=N/n2c(-c3ccccc3)n[nH]c2=S)c1 ?
NALP1 inh: -6; APOBEC3G inh: 26; sPLA2-III inh: 10; APOBEC3A inh: -8; Fh CTSL1 inh: 0

How did Cc1onc(-c2ccccc2)c1C(=O)NN=Cc1cc(Cl)cc(Cl)c1O do in these assays?
sPLA2-III inh: 22*; hGIII sPLA2 conf: 17; 535nm interf: 11*

How did COc1ccc(/C=C2\SC(=O)N(CC(=O)NNC(=O)c3ccccc3O)C2=O)cc1OC do in these assays?
NALP1 inh: 17; APOBEC3G inh: -5; sPLA2-III inh: 21*; APOBEC3A inh: -3; Fh CTSL1 inh: 0; hGIII sPLA2 conf: 17; 535nm interf: 2

What do the screens show for `CC(C)NC(=S)N/N=C/c1ccccc1[N+](=O)[O-]`?
NALP1 inh: 6; APOBEC3G inh: -6; sPLA2-III inh: -2; APOBEC3A inh: -5; Fh CTSL1 inh: 0

How did Oc1c(C=C2N=c3ccccc3=N2)sc(=S)n1C1CCCCC1 do in these assays?
NALP1 inh: 20; APOBEC3G inh: -11; sPLA2-III inh: 20*!; APOBEC3A inh: -3; Fh CTSL1 inh: -3; hGIII sPLA2 conf: -5; 535nm interf: -1

What do the screens show for `COC(=O)C1=C(C)N(Cc2ccccc2)C(=NCc2cc(OC)c(OC)c(OC)c2)N[C@H]1c1cccc(F)c1`?
NALP1 inh: 8; APOBEC3G inh: -4; APOBEC3A inh: 19; Fh CTSL1 inh: 2

How did CC(C)(C)OC(=O)N[C@@H]1C=CC(=O)C1 do in these assays?
sPLA2-III inh: -1

What do the screens show for `COc1ccc(-n2c(-c3cc(-c4ccccc4)sc3N)n[nH]c2=S)cc1`?
APOBEC3G inh: -5; sPLA2-III inh: 27*; APOBEC3A inh: 2; Fh CTSL1 inh: 0; hGIII sPLA2 conf: 21*; 535nm interf: 10*

Results for CC(C)C[C@@H]1COc2cc(N3CCCC3)ccc2S(=O)(=O)N1C ?
sPLA2-III inh: 0

How did S=c1[nH]nc(COc2ccc(Cl)cc2)n1-c1ccccc1 do in these assays?
NALP1 inh: -6; APOBEC3G inh: 3; sPLA2-III inh: 21*; APOBEC3A inh: -6; Fh CTSL1 inh: -1; hGIII sPLA2 conf: 34*; 535nm interf: 4; 535nm interf DR: >122

What do the screens show for `CCc1cccc(CC)c1NC(=S)NCC(c1cccnc1)N1CCOCC1` (centres undefined)?
NALP1 inh: 23; APOBEC3G inh: -7; sPLA2-III inh: 24*; APOBEC3A inh: -6; Fh CTSL1 inh: -7; hGIII sPLA2 conf: 18; 535nm interf: -6

What do the screens show for `O=C(NCCCN1CCN(c2ccc(F)cc2)CC1)NCc1ccccc1`?
sPLA2-III inh: 8

What do the screens show for `COc1ccccc1CNC(=O)CCCC(=O)n1nc(C)c2ccccc21`?
NALP1 inh: 15; APOBEC3G inh: -1; sPLA2-III inh: 0; APOBEC3A inh: 1; Fh CTSL1 inh: -2

How did Cn1c2ccccc2c(=O)c2c(=O)n(CCCc3ccccc3)cnc21 do in these assays?
sPLA2-III inh: -1

How did Cc1ccc(C(=O)NC(=S)NNC(=O)c2ccccc2O)cc1 do in these assays?
NALP1 inh: 8; APOBEC3G inh: -3; sPLA2-III inh: 32*; APOBEC3A inh: -2; Fh CTSL1 inh: -4; hGIII sPLA2 conf: 37*; 535nm interf: -1; 535nm interf DR: >122

Results for Cn1ncc(Br)c1C(=O)N1CCOCC1 ?
NALP1 inh: 13; APOBEC3G inh: -6; sPLA2-III inh: 20*; APOBEC3A inh: -1; Fh CTSL1 inh: -4; hGIII sPLA2 conf: -6; 535nm interf: -1

What do the screens show for `Cc1ccc(NC(=O)COC(=O)c2cc(Cl)ccc2[N+](=O)[O-])c(C)c1`?
NALP1 inh: 22; APOBEC3G inh: -7; sPLA2-III inh: 20*; APOBEC3A inh: -1; Fh CTSL1 inh: -5; hGIII sPLA2 conf: 2; 535nm interf: -6

Results for CCOC1(c2ccccc2)OC(=O)c2ccccc21 (centres undefined) ?
NALP1 inh: 13; APOBEC3G inh: 0; sPLA2-III inh: 22*; APOBEC3A inh: -1; Fh CTSL1 inh: -5; hGIII sPLA2 conf: 0; 535nm interf: -5

How did C=CCN1C(=O)/C(=C2/Sc3ccc(OC)cc3N2C)SC1=Nc1ccccc1 do in these assays?
NALP1 inh: -8; APOBEC3G inh: -3; sPLA2-III inh: 94*; APOBEC3A inh: 2; Fh CTSL1 inh: -2; hGIII sPLA2 conf: 4; 535nm interf: -4

Results for O=C(NCc1ccc(Cl)c(Cl)c1)O[C@H]1CC[C@@]23CCCN2C(=O)CCC[C@H]3C1 ?
sPLA2-III inh: -5

Results for COc1ccc2sc(C)[n+](C)c2c1 ?
NALP1 inh: 12; APOBEC3G inh: 15; sPLA2-III inh: 0; APOBEC3A inh: 25; Fh CTSL1 inh: -2
